The values below come from PubChem BioAssay (NCATS).

Results filed as inconclusive are left out. Calls of active or inactive are those of the source. Unless noted, calls follow the shape of the dose curve; as a rule, active = well fitted curve in the direction sought with a large enough effect; inconclusive = small, poorly fitted or top-dose-only effect, or another doubt; inactive = no such curve, though single readings can be large; an effect the other way counts as inactive or inconclusive.

Test [1] concerns the target Tyrosine-protein kinase Yes (Homo sapiens) (UniProt P07947). Put plainly: qHTS for small molecule inhibitors of Yes1 kinase: Primary Screen (AID 686947). Also: potency is read from the fitted curve at half-maximal effect; nearly all actives have a fitted effect of over 60% in size. The method, boiled down:
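ADP-Glo luminescence readout; final 4 nM Yes1, 0.1 mM ATP, 0.3 mg/mL poly(E4Y), Tris pH 7.5, MgCl2, DTT, Brij-35. 20 min compound preincubation, 60 min reaction at RT. Normalized to DMSO wells with and without enzyme.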
A general note: qHTS replaces the single test concentration by a dilution series.

Test [2] is described as follows: qHTS for small molecule inhibitors of Yes1 kinase: Counter Assay (AID 686950).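 Also: no kinase present so only ADP-Glo detection of a fixed ADP amount is tested; luminescence from ADP-Glo reporting ADP in a fixed ATP and ADP mixture; 0% = DMSO wells with ATP plus ADP and -100% = ATP-only wells without ADP.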 An outline of the steps: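 Luminescence read-out from ADP-Glo quantifies a fixed ADP amount (0.02 mM ADP with 0.08 mM ATP) after 60 min at room temperature; signal is normalized between DMSO wells with ATP/ADP and with 0.1 mM ATP alone.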
Test [3] is described as follows: P-glycoprotein substrates identified in KB-8-5-11 adenocarcinoma cell line, qHTS therapeutic library screen (AID 1346987). Also: nearly all actives have a fitted effect of over 65% in size. Also: potency is read from the fitted curve at half-maximal effect. An outline of the steps: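 KB-8-5-11: colchicine-selected sub-line of KB-3-1 over-expressing P-gp; assay medium lacked colchicine. 72 h drug exposure at 37 degree C, CellTiter-Glo.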
Test [4] concerns the target Glutathione peroxidase 1 (Homo sapiens) (UniProt P07203). Briefly: Primary qHTS Assay for Inhibitors of Recombinant Selenoprotein Glutathione Peroxidase 1 (GPX1) (AID 1845191). Also: nearly all actives have a fitted effect of over 65% in size. The method, boiled down: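 10 nM GPX1 + cpd, 30 min RT; start w/ 1 mM GSH, 0.5 mM cumene hydroperoxide, 0.5 mM NADPH, 100 nM GR, 0.01% BSA; buffer 50 mM Tris-HCl pH 7.5, 2 mM EDTA, 150 mM NaCl; Fl 340/450, 0 & 15 min.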

In test [5] the target is Catechol O-methyltransferase (Homo sapiens) (UniProt P21964). Briefly: Confirmatory Screen for Target Class Profiling of Small Molecule Inhibitors of Methyltransferases (AID 1745852; calls by dose curve; as to activity change, negative = inhibition: % is scaled to controls: 0 for no effect and ±100 for the full control effect). To be noted: MTase-Glo luminescence, SAH detection, recombinant enzyme; measured here: COMT max response; stronger effect = lower value.
Test [6] concerns the target Guanidinoacetate N-methyltransferase (Homo sapiens) (UniProt Q14353). Described as above. To be noted: activity change, negative = inhibition: at 57.3 µM (top of the series) unless noted.
The target of test [7] is Nicotinamide N-methyltransferase (Homo sapiens) (UniProt P40261). Described as above. To be noted: MTase-Glo luminescence, SAH detection, recombinant enzyme; measured here: NNMT max response; stronger effect = lower value.
Test [8] deals with Phenylethanolamine N-methyltransferase (Homo sapiens) (UniProt P11086). The description is as above. To be noted: MTase-Glo luminescence, SAH detection, recombinant enzyme; measured here: PNMT max response; stronger effect = lower value.
Test [9] in a line: Primary qHTS for inhibitors of nuclear receptor binding SET domain protein 2 (NSD2) in an isogenic RCH-ACV NSD2 p.E1099K mutant (9B) (AID 1645876). Also: potency is read from the fitted curve at half-maximal effect; nearly all actives have a fitted effect of over 70% in size.
The nature of test [10]: Primary qHTS for inhibitors of nuclear receptor binding SET domain protein 2 (NSD2) in an RCH-ACV wild type WT cells (2C) (AID 1645877). Also: potency is read from the fitted curve at half-maximal effect; nearly all actives have a fitted effect of over 70% in size.

Chain of Glutathione peroxidase 1 (Homo sapiens) (P07203 whole entry, looked up): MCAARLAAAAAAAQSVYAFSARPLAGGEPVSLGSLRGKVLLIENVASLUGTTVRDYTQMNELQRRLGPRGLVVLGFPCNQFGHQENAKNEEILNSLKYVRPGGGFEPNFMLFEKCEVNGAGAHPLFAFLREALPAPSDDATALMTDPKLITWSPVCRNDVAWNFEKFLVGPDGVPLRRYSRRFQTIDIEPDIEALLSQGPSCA
Chain of Tyrosine-protein kinase Yes (Homo sapiens) (P07947 whole entry, looked up): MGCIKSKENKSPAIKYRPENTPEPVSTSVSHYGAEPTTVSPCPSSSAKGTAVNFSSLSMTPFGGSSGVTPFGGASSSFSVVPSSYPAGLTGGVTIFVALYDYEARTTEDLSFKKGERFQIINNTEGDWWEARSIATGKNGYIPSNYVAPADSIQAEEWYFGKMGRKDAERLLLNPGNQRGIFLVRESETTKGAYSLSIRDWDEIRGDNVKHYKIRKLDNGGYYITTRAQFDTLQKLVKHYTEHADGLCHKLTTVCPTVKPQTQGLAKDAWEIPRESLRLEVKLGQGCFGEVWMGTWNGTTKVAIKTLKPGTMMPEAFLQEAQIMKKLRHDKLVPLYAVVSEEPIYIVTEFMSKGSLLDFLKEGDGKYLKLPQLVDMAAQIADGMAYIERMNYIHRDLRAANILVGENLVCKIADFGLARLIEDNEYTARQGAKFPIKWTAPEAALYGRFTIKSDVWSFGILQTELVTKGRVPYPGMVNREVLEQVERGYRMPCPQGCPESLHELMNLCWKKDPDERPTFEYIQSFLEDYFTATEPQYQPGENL
Chain of Phenylethanolamine N-methyltransferase (Homo sapiens) (P11086 whole entry, looked up, the tested form may be a part): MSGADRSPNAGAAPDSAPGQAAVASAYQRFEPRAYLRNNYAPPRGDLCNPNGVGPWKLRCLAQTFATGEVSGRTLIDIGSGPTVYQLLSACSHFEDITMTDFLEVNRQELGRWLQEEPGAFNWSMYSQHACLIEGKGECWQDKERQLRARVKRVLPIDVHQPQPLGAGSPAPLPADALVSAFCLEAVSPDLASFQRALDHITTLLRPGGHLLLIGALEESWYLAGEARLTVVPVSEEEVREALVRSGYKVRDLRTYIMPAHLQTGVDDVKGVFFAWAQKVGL
Chain of Catechol O-methyltransferase (Homo sapiens) (P21964 whole entry, looked up): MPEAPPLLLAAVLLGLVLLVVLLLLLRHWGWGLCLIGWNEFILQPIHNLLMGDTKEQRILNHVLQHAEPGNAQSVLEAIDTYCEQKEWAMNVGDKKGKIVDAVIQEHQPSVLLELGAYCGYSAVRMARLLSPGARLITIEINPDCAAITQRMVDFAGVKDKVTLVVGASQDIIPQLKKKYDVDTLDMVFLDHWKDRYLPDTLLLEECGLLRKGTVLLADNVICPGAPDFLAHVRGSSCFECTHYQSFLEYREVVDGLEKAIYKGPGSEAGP
Chain of Nicotinamide N-methyltransferase (Homo sapiens) (P40261 whole entry, looked up): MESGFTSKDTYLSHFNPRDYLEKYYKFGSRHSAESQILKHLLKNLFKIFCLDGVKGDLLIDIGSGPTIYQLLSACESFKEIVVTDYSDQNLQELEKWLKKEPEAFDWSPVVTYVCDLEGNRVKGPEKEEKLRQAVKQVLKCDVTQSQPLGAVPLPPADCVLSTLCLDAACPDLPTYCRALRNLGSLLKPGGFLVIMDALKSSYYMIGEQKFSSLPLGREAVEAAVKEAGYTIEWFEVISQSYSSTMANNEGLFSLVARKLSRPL

Regarding `NS(=O)(=O)c1cccc(N=Cc2c(O)[nH]c3ccccc23)c1`, in test [1], the Potency was 10.4 µM (active). Also, the outcome in [2] was “inactive”. Also, the Potency entry in [3] and in test [4] was “inactive” throughout.
For the molecule `O=C1NC(=O)/C(=C\c2ccc3c(c2)OC(F)(F)O3)S1`, in test [3], the Potency result was “inactive”. For the same molecule, the values for the activity in test [5], in [7] and in test [8] were -3.87%, -7.77% and -2.73%, respectively. Further, the activity change, negative = inhibition in test [6] was -2.97%.
Consider `C=CC(=O)Nc1cccc(Nc2nc(Nc3ccccc3)ncc2C)c1`, for which the Potency in test [3] was 13 µM (active); in test [9], 8.2 µM (active); in [10] it was 8.2 µM (active). In [4], the Potency entry is “inactive”.
